Data on 40 compounds can be found in PubChem BioAssay (NCATS).

Records with an inconclusive call do not appear. Unmarked numbers belong to inactive results. Calls come from the whole dose curve; as a rule, active = well fitted cell-killing curve with a large enough effect; inconclusive = small, poorly fitted or top-dose-only effect; inactive = flat fitted curve, though single readings scatter.

The test is described as follows: MultiTox-Fluor Cytotoxicity Assay - LYMP1-001 - Live Cells (AID 947).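 Note: 0% = DMSO only and full inhibition = tetraoctylammonium bromide control.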 The settings on record: LYMP1-001 lymphoblastoid cells, live-cell protease fluorescence viability; series mostly up to 92.2 µM; activity change, negative = cytotoxicity: at the top concentration. An excerpt: NIH Chemical Genomics Center [NCGC]
NIH Molecular Libraries Screening Centers Network [MLSCN]
National Institutes of Environmental Health Sciences [NIEHS]
National Toxicology Program [NTP]
We have developed a 1536-well cell-based assay for quantitative high throughput screening (qHTS) against a number of cell lines to determine in vitro cytotoxicity of small molecules. This particular assay uses a human lymphoblastoid cell line (LYMP1-001) purchased from Coriell Institute.
NCGC Assay Protocol Summary:
The MultiTox-Fluor Cytotoxicity Assay (Promega) is a homogeneous method to simultaneously measure the relative number of live and dead cells in culture by detecting changes in cell membrane integrity. There are two fluorogenic peptide substrates in the assay reagent. Viable cells are determined when the cell-permeant substrate (GF-AFC) enters the cell and is cleaved by protease from live cells resulting in liberated fluorophore. This live-cell protease activity restricted to viable cells is proportional to cell number. The dead cells are determined by using fluorogenic cell-impermeant peptide substrate (bis-AAF-R110) which cleaved by dead cell proteases leaking from damaged cell membrane.
Using the MultiTox-Fluor Cytotoxicity Assay, the relative number of live cells was measured in the lymphoblastoid cell line with complete culture medium following compound treatment for 16 hours. The assay was performed in opaque black Kalypsys 1536-well plates. In the screen, tetraoctylammonium bromide was used as positive control. Library compounds were measured for their ability to cause acute toxicity in the cell line, as reflected by a decrease in live cell protease activity, in a concentration-dependent manner. […] AC50 values were determined from concentration-response data modeled with the standard Hill equation.
qHTS protocol for MultiTox-Fluor Cytotoxicity assay
[Step] [Parameter] [Value] [Description]
1. Reagent; 5 uL; 2500 lymphoblastoid cells/well
2. Time; 5 hr; 37 C incubation
4. Controls; 23 nL; Tetraoctylammonium bromide 6.4pM to 92 uM
5. Time; 16 hr; 37 C incubation
6. Reagent; 5 uL; MuliTox-Fluor Assay reagent
7. Time; 60 min; Room Temperature
8. Detection; live-cell fluorescence (Ex/Em=405/510); EnVision plate reader
Keywords: cell viability, cytotoxicity, lymphoblastoid cell line, fluorescence, NTPHTS, NTPHTS_NCGC, NIEHS, EPA, DSSTox, MLSMR, MLSCN, NIH Roadmap, qHTS, NCGC
With `C=CCBr`, the “activity change, negative = cytotoxicity” value is -20.5%. The same measure for `C[N+](=O)[O-]`: -13.8%; for `Cc1ccc(N)cc1C`: -19.9%.

Take `O=C(Cl)OCc1ccccc1`: the “activity change, negative = cytotoxicity” value is 0.803%. On to `c1ccc(Nc2ccc(Nc3ccccc3)cc2)cc1`, for which the “activity change, negative = cytotoxicity” value is -24.7%. On to `Oc1c(Cl)cccc1Cl`, for which the “activity change, negative = cytotoxicity” value was -20.1%. With `Cc1cc(C)cc(OP(=O)(Oc2cc(C)cc(C)c2)Oc2cc(C)cc(C)c2)c1` the figure was 8.09%; with `O=[N+]([O-])c1cccc2c([N+](=O)[O-])cccc12`, 14.4%; with `Cc1ccc(OP(=O)(Oc2ccc(C)cc2)Oc2ccc(C)cc2)cc1`, 6.95%. As for `Oc1c(Cl)c(Cl)cc(Cl)c1Cl`, the “activity change, negative = cytotoxicity” value was -15.2%. The same measure for `ClC(Cl)(Cl)C(Cl)(Cl)Cl`: 3.48%; for `COC(=O)c1ccccc1N`: 10.8%. For `ClP(Cl)(Cl)(Cl)Cl`, the “activity change, negative = cytotoxicity” value is 18.4%. With `CC(C)(C)c1ccccc1O`, the “activity change, negative = cytotoxicity” value was 15.5%.

In the case of `CCCC[N+](=O)[O-]`, the “activity change, negative = cytotoxicity” value was 3.89%. With `Oc1cccc(Cl)c1Cl` the figure was -23.2%. As to `Cl/C=C\Cl`, the “activity change, negative = cytotoxicity” value was 1.51%. The same measure for `Cc1cc(-c2ccc(N)c(C)c2)ccc1N`: 11.2%; for `FC(Cl)(Cl)Cl`: -7.25%. As to `C=CC(=O)OCC(CC)CCCC` (stereo not given), the “activity change, negative = cytotoxicity” value was -20.8%. The same measure for `ClCc1ccccc1`: 4.56%; for `CCOS(C)(=O)=O`: -23.8%.

With `CC1CC(=O)O1` (stereo not given), the “activity change, negative = cytotoxicity” value is -6.21%. For `CCOC(=O)CC(SP(=O)(OC)OC)C(=O)OCC` (stereo not given), the “activity change, negative = cytotoxicity” value is -16.6%.

Turning to `CC[N+](=O)[O-]`, the “activity change, negative = cytotoxicity” value is -2.77%.

For the compound `CCN(CC)CCO`, the “activity change, negative = cytotoxicity” value was -6.72%. As for `O=Cc1ccc2c(c1)OCO2`, the “activity change, negative = cytotoxicity” value is -2.82%. For the compound `O=C(O)c1cc(Cl)ccc1Cl`, the “activity change, negative = cytotoxicity” value was -4.41%. The same measure for `O=C(O)CCl`: -4.12%; for `Clc1ccc(C(Cl)(Cl)Cl)cc1Cl`: -22.8%; for `[O-][Cl+2]([O-])O`: 3.81%. With `Nc1cc(Cl)cc(Cl)c1` the figure was 1.09%; with `OCCOCCO`, 1.67%. With `CCC[N+](=O)[O-]` the figure was 8.45%; with `OC[P+](CO)(CO)CO`, 5.62%. In the case of `C=CC(=O)OCCO`, the “activity change, negative = cytotoxicity” value was -6.81%. The same measure for `CC(C)(Cl)Cl`: -11.7%; for `CC(=O)NNc1ccccc1`: 15.3%.

With `COc1c(C(C)(C)C)cc([N+](=O)[O-])c(C)c1[N+](=O)[O-]`, the “activity change, negative = cytotoxicity” value was -24.9%. With `O=[N+]([O-])c1ccc(O)c([N+](=O)[O-])c1` the figure was -20.5%.
